# NS1 function inh: qHTS Assay for Inhibitors of Influenza NS1 Protein Function; Potency, µM (doses to about 46.1 µM), for the others: top-dose activity, positive = more growth; hit rate 0.4% among 270,000; calls by dose curve; further: potency means the concentration at half of the fitted maximal effect; actives are rising curves; nearly all actives have a fitted effect of over 50% in size
#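 A cell-based growth assay was used: compounds that relieve NS1-induced slow growth of budding yeast raise OD600. Assay medium was yeast nitrogen base with ammonium sulphate and -URA supplement, pH 6.0, with 2% galactose.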
# AmpC detergent: qHTS Inhibitors of AmpC Beta-Lactamase (assay with detergent); Potency, µM (top dose mostly 114 µM), for inactives: at the top dose activity change, negative = inhibition, usual class: inhibitors; AID 485294, 2010; hit rate 0.041% among 370,000; AmpC hydrolysis of nitrocefin, absorbance 480 nm, 0.01% Triton; P00811;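 further: potency means the concentration at half of the fitted maximal effect; 0% = no-compound wells and -100% = no-enzyme wells; nearly all actives have a fitted effect of over 25% in size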
# Target sequence (P00811 whole entry, looked up): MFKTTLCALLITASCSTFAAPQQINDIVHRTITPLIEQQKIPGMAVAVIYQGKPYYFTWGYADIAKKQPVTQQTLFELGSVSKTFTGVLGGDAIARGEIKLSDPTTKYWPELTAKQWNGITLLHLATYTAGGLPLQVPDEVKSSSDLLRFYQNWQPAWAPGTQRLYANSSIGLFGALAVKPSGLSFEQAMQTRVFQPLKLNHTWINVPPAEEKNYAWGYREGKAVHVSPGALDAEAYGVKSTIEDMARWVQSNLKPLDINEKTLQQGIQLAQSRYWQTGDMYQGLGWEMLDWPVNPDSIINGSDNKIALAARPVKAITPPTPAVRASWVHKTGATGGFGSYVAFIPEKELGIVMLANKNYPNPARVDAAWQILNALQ
#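 AmpC (5.3 nM in the dispensed reagent) in 20 mM phosphate pH 7.0 with 0.01% (detergent screen) or 0.0001% Triton X-100 was preincubated with compounds for 15 min at room temperature. Nitrocefin was then added from an 800 uM solution, and hydrolysis was followed at 480 nm.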
# Shiga inhibitor: A qHTS for Small Molecule Inhibitors of Shiga Toxin. AID 2315, 2010. hit rate 9.2% among 290,000. Vero cells, Shiga toxin protein synthesis inhibition reporter. inhibition, % at 38.7 µM; in the data active means inhibition mostly above about 28%, no sharp cut-off; inactive means mostly below about 43%; further: 0% is about no effect
# AmpC no deterg: qHTS Inhibitors of AmpC Beta-Lactamase (assay without detergent) | P00811 | AmpC nitrocefin hydrolysis, absorbance 480 nm, 0.0001% Triton | Potency, µM (doses to about 57.1 µM), for the others: top-dose activity change, negative = inhibition, hits mostly inhibitors | hit rate 0.52% among 330,000;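 further: potency means the concentration at half of the fitted maximal effect; plate controls were no compound for no effect and no enzyme for full effect; nearly all actives have a fitted effect of over 20% in size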
#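 AmpC (5.3 nM in the dispensed reagent) in 20 mM phosphate pH 7.0 with 0.01% (detergent screen) or 0.0001% Triton X-100 was preincubated with compounds for 15 min at room temperature. Nitrocefin was then added from an 800 uM solution, and hydrolysis was followed at 480 nm.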
# CHX counter: Cycloheximide Counterscreen for Small Molecule Inhibitors of Shiga Toxin | cell reporter, cycloheximide protein synthesis inhibition counterscreen | max response, % | hit rate 12% among 300,000; in the data active means max response mostly above about 13%, no sharp cut-off; inactive means mostly below about 14%; further: read at 38.3 µM for the half of the compounds with a filed dose; 0% is about no effect
# Active calls of the source: *; u = inconclusive; x = not tested or not shown. This is one part of a sample in which hits are shown more often than they occur. Unless noted, the call rests on the fitted dose curve; in most records, active means well fitted curve in the direction sought with a large enough effect; inconclusive means small, poorly fitted or top-dose-only effect, or another doubt; inactive means no such curve, though single readings can be large; an effect the other way counts as inactive or inconclusive.
SMILES,NS1 function inh,AmpC detergent,Shiga inhibitor,AmpC no deterg,CHX counter
Cc1c(C(=O)NC(=S)Nc2ccc(NC(=O)c3cccs3)cc2)oc2ccccc12,-31.0%,u,-14.7,17.8µM*,-4.6
COc1ccc(N2Cc3ccccc3C2)cc1Cl,-6.0%,u,87.2*,-30.1%,22.0*
Cc1nc2ccccn2c1C(=O)CSc1cccc(Cl)c1,x,u,38.0,101.7%,12.3
CC1CC(=O)N(CC(=O)Nc2ccc(OC(F)(F)F)cc2)c2ccccc2S1 (stereo not drawn),x,12.1%,x,x,x
CCCCCCNC(=O)Nc1ccccc1,-94.8%,-1.5%,61.3*,-26.0%,44.5*
CC(=O)Nc1nc(-c2ccc3ccccc3c2)cs1,-2.1%,-0.9%,86.7*,-36.9%,38.0*
O=C(Nc1ccc2nc(-c3ccco3)c(-c3ccco3)nc2c1)N1CCCC1,x,x,61.6*,x,30.1*
O=C1C(C=Nc2ccccc2O)=C(O)c2ccccc21,3.0%,-1.5%,51.0*,-27.3%,31.9*
O=C(CSc1nc(-c2ccccc2)ns1)N1CCOCC1,x,3.4%,90.6*,-8.8%,39.0*
COc1ccc(OC)c(NC(=O)C(=O)NNC(=O)COc2ccc(Br)cc2C)c1,1.7%,-4.1%,-15.5,-36.0%,1.3

# Bioassay records (PubChem)
